Measured values as given in PubChem BioAssay AID651871 (Sanford-Burnham Center for Chemical Genomics, 2012).
Where “and” joins values, the source holds several entries; their conditions need not be identical. Equal values may be shown once.

system: H9c2; experiment: cardiomyocyte survival under oxidative or metabolic stress – cell-based, panel, H9c2 and HL-1, ATP luminescence, set 2, SAR follow-up (AID 651871); conditions: H9c2/HL-1 cardiomyocytes, 2-deoxyglucose stress, with 2-deoxyglucose; run 11, at 79 µM (top of the series);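 further: cells exposed to stressor for 2 h before ATP readout; reference of the scale not given here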

Row | SMILES | activity (protection/inhibition)
1 | CCOC(=O)c1cccc(NC(=O)CNC(=O)c2cc(-c3cc(OC)c(OC)c(OC)c3)nc3ccccc23)c1 | 112%
2 | COc1ccc2nc(-c3cc(OC)c(OC)c(OC)c3)cc(C(=O)NCC(=O)Nc3ccc(C(C)=O)cc3)c2c1 | 68.6%
3 | COc1ccc2c(c1OC)C(=O)N1c3ccccc3C(=O)N(Cc3cccc(Cl)c3Cl)C21 (stereo not drawn) | 89.7% and 82.5% and -2.54%
